Results reported in the supplement of paper PMC6555819.

How the values were obtained:
Assay in all cases: PBM binding z-score (relative to random genomic background probes); higher = stronger binding; sequences stand for … in GC…GCGATTGACAGCGTAGAATGAAGG
[1] = system: RARb homodimer (NR concentration 270 nM)
Method in brief: (§1)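 Ligand-free nuclear receptor dimers were bound for 1 h to custom Agilent 4×180K protein-binding microarrays. Detection used antibodies against each partner (one per run). Binding z-scores rest on regression-normalized fluorescence, with random background probes as the reference.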

[2] = system: RARg:RXRa (NR concentration 270 nM, RXRa partner concentration 90 nM)
Method in brief: as §1

[3] = system: RARg homodimer (NR concentration 270 nM)
Method in brief: as §1

[4] = system: RXRa DBDmut IVT, anti-RXR (DBD mutation: RXRa K156A/R161A, NR concentration 90 nM)
Method in brief: as §1

[5] = system: RXRa homodimer (NR concentration 180 nM)
Method in brief: as §1

[6] = system: THRa:RXRa (NR concentration 90 nM, RXRa partner concentration 90 nM)
Method in brief: as §1

[7] = system: THRa homodimer (NR concentration 90 nM)
Method in brief: as §1

[8] = system: VDR homodimer (NR concentration 270 nM)
Method in brief: as §1

TCTATTAGTTGATTAGGGCATCCGAAACAGCGGA
PBM binding z-score [1]: 0.405 | PBM binding z-score [2]: 0.611 | PBM binding z-score [3]: 0.418 | PBM binding z-score [4]: 1.08 | PBM binding z-score [5]: 0.604 | PBM binding z-score [6]: 0.428 | PBM binding z-score [7]: 0.317 | PBM binding z-score [8]: 0.435

CCTACTGGGCAATTCAGAGGTCATTGATCATATG
PBM binding z-score [1]: 3.57 | PBM binding z-score [2]: 3.21 | PBM binding z-score [3]: 2.73 | PBM binding z-score [4]: 0.679 | PBM binding z-score [5]: 3.76 | PBM binding z-score [6]: 2.98 | PBM binding z-score [7]: 1.16 | PBM binding z-score [8]: 3.05

CGTCAAAGTACAACTAAGGTAACGTAAAGCACGC
PBM binding z-score [1]: 1.16 | PBM binding z-score [2]: 1.03 | PBM binding z-score [3]: 1.21 | PBM binding z-score [4]: 0.971 | PBM binding z-score [5]: 0.543 | PBM binding z-score [6]: 3.77 | PBM binding z-score [7]: 1.62 | PBM binding z-score [8]: 0.523

GATACAGGGTCAAGACCAGAGTACGCGTATTGAT
PBM binding z-score [1]: 3.07 | PBM binding z-score [2]: 4.94 | PBM binding z-score [3]: 4.7 | PBM binding z-score [4]: 2.23 | PBM binding z-score [5]: 5.54 | PBM binding z-score [6]: 3.33 | PBM binding z-score [7]: 0.503 | PBM binding z-score [8]: 2.14

GCGGACAGGTGAAACGCAGGTAACTCAGGGTGGC
PBM binding z-score [1]: 0.239 | PBM binding z-score [2]: 1.13 | PBM binding z-score [3]: 0.717 | PBM binding z-score [4]: -0.341 | PBM binding z-score [5]: 0.426 | PBM binding z-score [6]: 1.41 | PBM binding z-score [7]: -0.55 | PBM binding z-score [8]: -0.834

GGGACGAGGGCAAGTTGATAGCAGAGTTTGATGG
PBM binding z-score [1]: 1.99 | PBM binding z-score [2]: 1.89 | PBM binding z-score [3]: 2.46 | PBM binding z-score [4]: 2.62 | PBM binding z-score [5]: 1.06 | PBM binding z-score [6]: 1.61 | PBM binding z-score [7]: 0.723 | PBM binding z-score [8]: 2.05

CCGACTCGGGCAAAGGTTACCATACTCAGTACGA
PBM binding z-score [1]: 2.04 | PBM binding z-score [2]: 3.36 | PBM binding z-score [3]: 1.68 | PBM binding z-score [4]: 0.702 | PBM binding z-score [5]: 3.21 | PBM binding z-score [6]: 1.6 | PBM binding z-score [7]: -0.126 | PBM binding z-score [8]: -0.375

CATCCAAGGTCAGAGAGGTCAGTGAATGCCGAGT
PBM binding z-score [1]: 5.53 | PBM binding z-score [2]: 6.35 | PBM binding z-score [3]: 7.37 | PBM binding z-score [4]: 3.51 | PBM binding z-score [5]: 6.54 | PBM binding z-score [6]: 4.43 | PBM binding z-score [7]: 2.83 | PBM binding z-score [8]: 6.11

CCGACTGGGGCAGAAAGGTTGCCATACCATCCGG
PBM binding z-score [1]: 0.631 | PBM binding z-score [2]: 0.253 | PBM binding z-score [3]: 0.175 | PBM binding z-score [4]: -1.11 | PBM binding z-score [5]: 0.422 | PBM binding z-score [6]: -0.0628 | PBM binding z-score [7]: -0.642 | PBM binding z-score [8]: -0.404

ATCTCTAGGTACAGTTCAGTGAAAGATCGATAGA
PBM binding z-score [1]: 0.899 | PBM binding z-score [2]: 0.55 | PBM binding z-score [3]: 0.987 | PBM binding z-score [4]: 1.95 | PBM binding z-score [5]: 0.449 | PBM binding z-score [6]: 0.634 | PBM binding z-score [7]: 0.0799 | PBM binding z-score [8]: 1.77

TCTCGGAGGACACGAAGGACAGAGCTTTCCAGAG
PBM binding z-score [1]: 0.867 | PBM binding z-score [2]: 0.776 | PBM binding z-score [3]: 1.75 | PBM binding z-score [4]: 0.518 | PBM binding z-score [5]: 0.243 | PBM binding z-score [6]: 1.48 | PBM binding z-score [7]: 0.544 | PBM binding z-score [8]: 0.139

ATGTGTAGGTTAGCTGGGGTCATTCAGACTAGGC
PBM binding z-score [1]: 3.72 | PBM binding z-score [2]: 4.37 | PBM binding z-score [3]: 3.19 | PBM binding z-score [4]: 2.08 | PBM binding z-score [5]: 5.51 | PBM binding z-score [6]: 5.15 | PBM binding z-score [7]: 3.53 | PBM binding z-score [8]: 5.92

CGAACTAGGTCCGAACAGGACAGTGAAGGATGAT
PBM binding z-score [1]: -0.462 | PBM binding z-score [2]: -0.22 | PBM binding z-score [3]: 0.235 | PBM binding z-score [4]: 0.44 | PBM binding z-score [5]: -0.527 | PBM binding z-score [6]: 0.105 | PBM binding z-score [7]: -0.912 | PBM binding z-score [8]: -0.155

CCTGCTAGGTCATGGTCAGATAATCTACAGTATG
PBM binding z-score [1]: 3.05 | PBM binding z-score [2]: 3.94 | PBM binding z-score [3]: 4.66 | PBM binding z-score [4]: 1.69 | PBM binding z-score [5]: 3.04 | PBM binding z-score [6]: 3.1 | PBM binding z-score [7]: 1.49 | PBM binding z-score [8]: 0.43

CGAAGTAGGTCAAGGACAGTGAATCTCCGCACGC
PBM binding z-score [1]: 3.17 | PBM binding z-score [2]: 3.94 | PBM binding z-score [3]: 4.66 | PBM binding z-score [4]: 1.45 | PBM binding z-score [5]: 2.92 | PBM binding z-score [6]: 3.07 | PBM binding z-score [7]: 1.51 | PBM binding z-score [8]: 0.462

TAGCCTACGTCAGATCGGGCCAGTATACGCTATA
PBM binding z-score [1]: -0.763 | PBM binding z-score [2]: -0.503 | PBM binding z-score [3]: -0.517 | PBM binding z-score [4]: -0.801 | PBM binding z-score [5]: -0.569 | PBM binding z-score [6]: 0.901 | PBM binding z-score [7]: -0.732 | PBM binding z-score [8]: -0.727

ACTTACGGGTCAACAAGGTTATAGCACGCGTATA
PBM binding z-score [1]: 3.84 | PBM binding z-score [2]: 5.44 | PBM binding z-score [3]: 5.07 | PBM binding z-score [4]: 2.33 | PBM binding z-score [5]: 5.87 | PBM binding z-score [6]: 4.04 | PBM binding z-score [7]: 1.05 | PBM binding z-score [8]: 2.78

CCTCGGAGGACAGTAGGTCAGAGCTGTCCGCTTT
PBM binding z-score [1]: 2.39 | PBM binding z-score [2]: 2.09 | PBM binding z-score [3]: 2.06 | PBM binding z-score [4]: 0.0907 | PBM binding z-score [5]: 0.614 | PBM binding z-score [6]: 1.43 | PBM binding z-score [7]: -0.152 | PBM binding z-score [8]: -0.282

CCTCGGGGGACAGAAGGTCAGAGCTGTCCGCTTT
PBM binding z-score [1]: 3.57 | PBM binding z-score [2]: 4.6 | PBM binding z-score [3]: 4.23 | PBM binding z-score [4]: 0.388 | PBM binding z-score [5]: 2.83 | PBM binding z-score [6]: 3.31 | PBM binding z-score [7]: 0.175 | PBM binding z-score [8]: 0.0933

CCTACTGGGCCATAAGGTCATTGATATCAACGTT
PBM binding z-score [1]: 3.91 | PBM binding z-score [2]: 3.77 | PBM binding z-score [3]: 3.15 | PBM binding z-score [4]: 1.01 | PBM binding z-score [5]: 3.28 | PBM binding z-score [6]: 4.14 | PBM binding z-score [7]: 4.56 | PBM binding z-score [8]: 2.93

ACAGACAGGTGATGAAGGTAACTCATGCTATCAT
PBM binding z-score [1]: 0.0338 | PBM binding z-score [2]: 0.394 | PBM binding z-score [3]: 0.615 | PBM binding z-score [4]: -0.0265 | PBM binding z-score [5]: 0.382 | PBM binding z-score [6]: 0.149 | PBM binding z-score [7]: -0.485 | PBM binding z-score [8]: -0.456

CGAACTAGGTCATTGACAAGACAGTGAATAGTAA
PBM binding z-score [1]: 2.2 | PBM binding z-score [2]: 3.71 | PBM binding z-score [3]: 4.21 | PBM binding z-score [4]: 1.81 | PBM binding z-score [5]: 2.68 | PBM binding z-score [6]: 2.3 | PBM binding z-score [7]: 0.53 | PBM binding z-score [8]: 0.774

GCTATTAGTTGAAAGGGCAACCCAATGATTCTCG
PBM binding z-score [1]: 1.98 | PBM binding z-score [2]: 1.31 | PBM binding z-score [3]: 1.34 | PBM binding z-score [4]: 1.09 | PBM binding z-score [5]: 1.3 | PBM binding z-score [6]: 0.458 | PBM binding z-score [7]: -0.122 | PBM binding z-score [8]: 0.235

CAAACTAGGTTAAAGGTCAAAGTCGAGCCAACCA
PBM binding z-score [1]: 4.47 | PBM binding z-score [2]: 7.04 | PBM binding z-score [3]: 5.43 | PBM binding z-score [4]: 2.13 | PBM binding z-score [5]: 8.81 | PBM binding z-score [6]: 3.85 | PBM binding z-score [7]: 0.829 | PBM binding z-score [8]: 2.96

ATATGTAGGTTATGGGTCATTCAGGTTGGTTCGC
PBM binding z-score [1]: 2.97 | PBM binding z-score [2]: 3.09 | PBM binding z-score [3]: 2.28 | PBM binding z-score [4]: 1.31 | PBM binding z-score [5]: 3.79 | PBM binding z-score [6]: 2.74 | PBM binding z-score [7]: 1.53 | PBM binding z-score [8]: 2.76

AGAACGAGGGCAATGAGTGGATAGCACGGGTGGC
PBM binding z-score [1]: 0.709 | PBM binding z-score [2]: 0.805 | PBM binding z-score [3]: 1.49 | PBM binding z-score [4]: 1.05 | PBM binding z-score [5]: 0.694 | PBM binding z-score [6]: 0.576 | PBM binding z-score [7]: -0.226 | PBM binding z-score [8]: 0.818

GGATCGAGGGCAAGTTGATAGCAGAGTTTGATGG
PBM binding z-score [1]: 1.54 | PBM binding z-score [2]: 1.6 | PBM binding z-score [3]: 1.96 | PBM binding z-score [4]: 1.95 | PBM binding z-score [5]: 0.72 | PBM binding z-score [6]: 1.26 | PBM binding z-score [7]: 0.374 | PBM binding z-score [8]: 2.06

GCTGCTAGGTCAACTGATGGTCAGCAAAAGCTCG
PBM binding z-score [1]: 3.66 | PBM binding z-score [2]: 5.17 | PBM binding z-score [3]: 5.41 | PBM binding z-score [4]: 1.5 | PBM binding z-score [5]: 2.99 | PBM binding z-score [6]: 2.91 | PBM binding z-score [7]: 0.775 | PBM binding z-score [8]: 0.254
